This is an account of results in the supplement of paper PMC12067093, “Discovery and optimisation of a covalent ligand for TRIM25 and its application to targeted protein ubiquitination” (Chemical Science, 2025).

The full data set covers some 21,000 targets. This sample favours those with the largest changes.
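Further: competitive profiling in live THP-1 cells: cysteine peptides tagged with an iodoacetamide desthiobiotin (IA-DTB) probe, intensity after compound treatment relative to DMSO-treated cells.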

UniProt A6NHR9, sequence (A6NHR9 whole entry, looked up): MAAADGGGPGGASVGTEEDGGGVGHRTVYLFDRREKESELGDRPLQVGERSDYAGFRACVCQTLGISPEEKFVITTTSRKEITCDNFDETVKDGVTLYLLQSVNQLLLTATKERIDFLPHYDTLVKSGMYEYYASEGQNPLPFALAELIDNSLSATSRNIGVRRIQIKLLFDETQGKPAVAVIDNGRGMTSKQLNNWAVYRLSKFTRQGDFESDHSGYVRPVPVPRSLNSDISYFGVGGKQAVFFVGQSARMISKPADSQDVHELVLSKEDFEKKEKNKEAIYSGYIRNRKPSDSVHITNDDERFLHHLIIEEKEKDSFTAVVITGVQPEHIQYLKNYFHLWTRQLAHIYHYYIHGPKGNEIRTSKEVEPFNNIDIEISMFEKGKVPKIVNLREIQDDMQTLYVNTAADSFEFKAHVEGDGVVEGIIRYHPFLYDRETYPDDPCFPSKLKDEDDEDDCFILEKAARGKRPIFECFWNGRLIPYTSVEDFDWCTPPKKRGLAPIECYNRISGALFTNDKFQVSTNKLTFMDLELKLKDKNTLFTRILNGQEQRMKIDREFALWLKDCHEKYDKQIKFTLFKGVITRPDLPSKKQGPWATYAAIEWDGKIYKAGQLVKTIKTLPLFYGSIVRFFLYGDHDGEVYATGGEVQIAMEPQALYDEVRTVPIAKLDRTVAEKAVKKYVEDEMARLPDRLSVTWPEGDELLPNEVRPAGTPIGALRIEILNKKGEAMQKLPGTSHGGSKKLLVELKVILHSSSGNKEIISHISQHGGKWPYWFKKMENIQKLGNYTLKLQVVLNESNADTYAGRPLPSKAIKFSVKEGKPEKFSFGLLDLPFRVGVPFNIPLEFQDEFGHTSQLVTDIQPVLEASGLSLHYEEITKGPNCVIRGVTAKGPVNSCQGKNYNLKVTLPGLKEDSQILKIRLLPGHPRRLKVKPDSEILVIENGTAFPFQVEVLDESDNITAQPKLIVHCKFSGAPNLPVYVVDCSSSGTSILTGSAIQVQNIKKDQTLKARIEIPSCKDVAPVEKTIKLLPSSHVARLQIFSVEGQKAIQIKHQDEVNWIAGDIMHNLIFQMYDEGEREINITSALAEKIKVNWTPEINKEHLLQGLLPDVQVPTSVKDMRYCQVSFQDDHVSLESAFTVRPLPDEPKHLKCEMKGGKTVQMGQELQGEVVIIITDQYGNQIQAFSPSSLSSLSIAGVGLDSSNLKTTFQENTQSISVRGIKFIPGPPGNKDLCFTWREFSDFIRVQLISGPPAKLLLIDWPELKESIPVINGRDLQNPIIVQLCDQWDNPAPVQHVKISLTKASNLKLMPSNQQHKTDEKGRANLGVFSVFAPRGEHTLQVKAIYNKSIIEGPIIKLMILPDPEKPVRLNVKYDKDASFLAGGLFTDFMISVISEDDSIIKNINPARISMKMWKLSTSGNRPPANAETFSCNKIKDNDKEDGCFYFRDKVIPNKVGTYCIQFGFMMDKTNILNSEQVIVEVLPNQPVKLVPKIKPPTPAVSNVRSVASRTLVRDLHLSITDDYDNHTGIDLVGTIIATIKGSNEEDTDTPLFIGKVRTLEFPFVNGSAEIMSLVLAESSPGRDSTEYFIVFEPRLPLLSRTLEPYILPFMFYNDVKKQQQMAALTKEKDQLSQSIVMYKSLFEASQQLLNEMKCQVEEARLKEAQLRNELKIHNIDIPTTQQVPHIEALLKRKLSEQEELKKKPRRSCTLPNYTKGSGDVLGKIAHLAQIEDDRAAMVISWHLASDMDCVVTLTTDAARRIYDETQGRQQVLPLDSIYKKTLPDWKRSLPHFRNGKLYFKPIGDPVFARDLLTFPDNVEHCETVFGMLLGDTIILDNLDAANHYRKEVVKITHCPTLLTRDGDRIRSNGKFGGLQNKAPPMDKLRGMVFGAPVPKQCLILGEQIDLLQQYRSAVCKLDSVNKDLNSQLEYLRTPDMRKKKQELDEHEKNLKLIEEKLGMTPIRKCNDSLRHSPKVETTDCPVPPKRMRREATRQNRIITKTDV
UniProt Q8NBX0, sequence (Q8NBX0 whole entry, looked up): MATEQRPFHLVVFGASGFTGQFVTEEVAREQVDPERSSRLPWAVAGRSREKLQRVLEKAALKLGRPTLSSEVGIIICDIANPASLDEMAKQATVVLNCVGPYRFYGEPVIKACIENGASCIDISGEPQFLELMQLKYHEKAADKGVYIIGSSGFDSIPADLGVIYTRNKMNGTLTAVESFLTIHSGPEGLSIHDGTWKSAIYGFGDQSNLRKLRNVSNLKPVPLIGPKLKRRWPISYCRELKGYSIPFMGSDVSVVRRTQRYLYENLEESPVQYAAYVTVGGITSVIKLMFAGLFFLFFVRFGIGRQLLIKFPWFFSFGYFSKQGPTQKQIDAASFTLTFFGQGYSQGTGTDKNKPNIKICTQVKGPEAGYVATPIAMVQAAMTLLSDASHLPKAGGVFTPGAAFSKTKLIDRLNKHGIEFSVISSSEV
UniProt Q8IZ73, sequence (Q8IZ73 whole entry, looked up): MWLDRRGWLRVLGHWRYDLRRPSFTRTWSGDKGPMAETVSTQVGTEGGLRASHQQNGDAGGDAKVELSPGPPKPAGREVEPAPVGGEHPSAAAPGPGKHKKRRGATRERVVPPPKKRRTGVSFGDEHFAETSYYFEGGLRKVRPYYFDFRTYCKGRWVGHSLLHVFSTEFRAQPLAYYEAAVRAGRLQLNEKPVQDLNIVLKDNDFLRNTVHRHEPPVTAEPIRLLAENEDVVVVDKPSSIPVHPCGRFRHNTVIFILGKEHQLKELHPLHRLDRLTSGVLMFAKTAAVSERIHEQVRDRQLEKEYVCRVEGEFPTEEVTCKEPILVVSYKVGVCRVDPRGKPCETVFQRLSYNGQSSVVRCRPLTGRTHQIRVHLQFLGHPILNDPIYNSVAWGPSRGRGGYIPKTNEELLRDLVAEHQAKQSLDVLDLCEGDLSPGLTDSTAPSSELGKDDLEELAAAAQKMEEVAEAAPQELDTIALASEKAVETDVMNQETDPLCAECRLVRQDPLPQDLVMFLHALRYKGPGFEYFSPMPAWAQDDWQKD
UniProt Q9UBE0, sequence (Q9UBE0 whole entry, looked up): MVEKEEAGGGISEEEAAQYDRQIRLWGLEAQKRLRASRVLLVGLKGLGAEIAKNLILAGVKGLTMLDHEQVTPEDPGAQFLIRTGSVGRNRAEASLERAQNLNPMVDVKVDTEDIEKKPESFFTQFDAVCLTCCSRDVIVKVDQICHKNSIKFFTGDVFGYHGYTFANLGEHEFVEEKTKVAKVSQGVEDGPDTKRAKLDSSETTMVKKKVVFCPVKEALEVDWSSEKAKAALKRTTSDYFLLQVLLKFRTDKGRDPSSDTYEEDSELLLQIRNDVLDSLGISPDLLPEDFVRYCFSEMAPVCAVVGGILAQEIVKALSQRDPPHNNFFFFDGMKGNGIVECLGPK
UniProt Q6GMV2, sequence (Q6GMV2 whole entry, looked up): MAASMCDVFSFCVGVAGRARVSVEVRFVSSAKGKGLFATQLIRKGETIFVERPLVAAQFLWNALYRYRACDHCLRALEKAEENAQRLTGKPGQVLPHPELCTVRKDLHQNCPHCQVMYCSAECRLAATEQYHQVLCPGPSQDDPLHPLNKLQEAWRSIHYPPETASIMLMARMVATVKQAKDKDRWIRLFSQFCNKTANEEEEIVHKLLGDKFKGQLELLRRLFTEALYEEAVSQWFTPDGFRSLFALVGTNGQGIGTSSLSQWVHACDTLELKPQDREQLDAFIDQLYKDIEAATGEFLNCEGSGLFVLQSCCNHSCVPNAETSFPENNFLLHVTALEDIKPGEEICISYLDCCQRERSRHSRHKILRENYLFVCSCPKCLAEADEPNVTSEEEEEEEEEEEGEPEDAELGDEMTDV
UniProt O75446, sequence (O75446 whole entry, looked up): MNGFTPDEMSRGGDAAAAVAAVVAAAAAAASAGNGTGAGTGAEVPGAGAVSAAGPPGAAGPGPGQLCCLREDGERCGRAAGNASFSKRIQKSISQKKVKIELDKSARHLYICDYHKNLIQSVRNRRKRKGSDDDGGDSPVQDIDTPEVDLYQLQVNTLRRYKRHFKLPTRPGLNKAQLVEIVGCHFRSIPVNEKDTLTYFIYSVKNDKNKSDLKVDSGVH
UniProt O95197, sequence (O95197 whole entry, looked up): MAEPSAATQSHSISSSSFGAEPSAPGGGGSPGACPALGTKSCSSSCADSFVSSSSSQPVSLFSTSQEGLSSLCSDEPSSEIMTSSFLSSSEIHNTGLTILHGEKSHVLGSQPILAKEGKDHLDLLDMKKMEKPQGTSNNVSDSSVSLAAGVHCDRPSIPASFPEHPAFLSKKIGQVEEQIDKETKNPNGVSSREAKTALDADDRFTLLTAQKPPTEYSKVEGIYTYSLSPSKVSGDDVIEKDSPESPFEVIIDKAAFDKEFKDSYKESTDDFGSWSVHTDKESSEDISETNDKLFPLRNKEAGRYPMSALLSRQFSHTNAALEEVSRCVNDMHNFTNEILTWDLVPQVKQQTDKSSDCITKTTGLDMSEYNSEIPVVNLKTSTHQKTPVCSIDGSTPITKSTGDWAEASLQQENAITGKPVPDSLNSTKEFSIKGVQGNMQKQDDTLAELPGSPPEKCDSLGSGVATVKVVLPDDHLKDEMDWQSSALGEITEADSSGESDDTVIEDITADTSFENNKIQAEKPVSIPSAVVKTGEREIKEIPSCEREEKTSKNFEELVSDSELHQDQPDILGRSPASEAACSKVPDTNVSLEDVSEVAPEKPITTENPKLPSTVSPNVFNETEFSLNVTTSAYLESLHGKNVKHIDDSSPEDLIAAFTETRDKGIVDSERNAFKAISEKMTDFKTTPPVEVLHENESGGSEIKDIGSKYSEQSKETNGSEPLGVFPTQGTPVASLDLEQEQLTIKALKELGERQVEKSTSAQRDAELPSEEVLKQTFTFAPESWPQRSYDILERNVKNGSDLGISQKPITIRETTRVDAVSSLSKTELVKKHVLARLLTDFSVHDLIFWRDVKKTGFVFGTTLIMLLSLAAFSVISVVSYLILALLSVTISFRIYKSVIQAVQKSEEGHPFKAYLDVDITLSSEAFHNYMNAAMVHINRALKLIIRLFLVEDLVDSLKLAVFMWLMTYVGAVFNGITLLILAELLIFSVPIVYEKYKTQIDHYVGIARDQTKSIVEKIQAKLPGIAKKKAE

Compound in this assay: Cc1cc(ccc1-c1ccccc1)C(=O)N1CCCN(CC1)C(=O)CCl [compound 10]
The assay is described as follows: probe-labelled cysteine peptide fold change vs DMSO (competition) (log2 fold change); higher = less target engagement (more negative = stronger competition). The following applies: 50 µM; THP-1; incubation time: 4 h.
Take “SCCPDH_Q8NBX0_238_WPISYCR (UniProt Q8NBX0)”: the “probe-labelled cysteine peptide fold change” value was -1.65.
To “SMYD3_Q9H7B4_261+263_DQYCFECDCFR (UniProt Q9H7B4)” belongs -0.599; to “RSBN1_Q5VWQ0_318_DEQLCR (UniProt Q5VWQ0)”, -0.556; to “SMC3_Q9UQE7_1134_CDPAPFYLFDEIDQALDAQHR (UniProt Q9UQE7)”, 0.52.
The value for “SATB1_Q01826_91_GTMLPVFCVVEHYENAIEYDCKEEHAEFVLVR (UniProt Q01826)” was -0.32; that for “SLC25A5_P05141_257_GTDIMYTGTLDCWRK (UniProt P05141)” was -0.127; that for “SNRNP200_O75643_1278_VVSDRWLSCETQLPVSFR (UniProt O75643)” was -0.0331.
To “RPL11_P62913_150_TGCIGAK (UniProt P62913)” belongs -0.152.
“SMYD5_Q6GMV2_136_LAATEQYHQVLCPGPSQDDPLHPLNK (UniProt Q6GMV2)”: the “probe-labelled cysteine peptide fold change” value is -0.404.
Turning to “RPL7A_P62424_182_MGVPYCIIK (UniProt P62424)”, the “probe-labelled cysteine peptide fold change” value is -0.0867.
To “SAP30_O75446_184_AQLVEIVGCHFR (UniProt O75446)” belongs -0.181; to “SMCHD1_A6NHR9_444_YHPFLYDRETYPDDPCFPSK (UniProt A6NHR9)”, -0.206.
The value for “SLC39A10_Q9ULF5_598_NYLCIEEEK (UniProt Q9ULF5)” was -0.202; that for “SLC25A28_Q96A46_49_GAGGGEAGACRPPVR (UniProt Q96A46)” was -0.406; that for “RPS6_P62753_83_GHSCYRPR (UniProt P62753)” was 0.137.
The value for “RNF214_Q8ND24_675_LVQPSELHPMACTHVLHK (UniProt Q8ND24)” was 0.0132.
In the case of “SMURF2_Q9HAU4_706_LFTIHQIDACTNNLPK (UniProt Q9HAU4)”, the “probe-labelled cysteine peptide fold change” value is -0.59.
The value for “RNPEP_Q9H4A4_69_CLEPEGAAELR (UniProt Q9H4A4)” was 0.0983; that for “SLC22A15_Q8IZD6_438_NVGLGTCSMFSR (UniProt Q8IZD6)” was -0.0742.
The value for “RNF31_Q96EP0_473_LSAPLPSSCGDPEK (UniProt Q96EP0)” was 0.0977.
To “RTN4IP1_Q8WWV3_130_DVSGVVMECGLDVK (UniProt Q8WWV3)” belongs 0.461; to “RTN3_O95197-3_42_SCSSSCAVHDLIFWR (UniProt O95197)”, -1.97; to “SEC63_Q9UGP8_295_KNEPPLTCPYSLK (UniProt Q9UGP8)”, -1.57.
For the target “RPS6KA1_Q15418_432_ETIGVGSYSECKR (UniProt Q15418)”, the “probe-labelled cysteine peptide fold change” value is -2.91.
The value for “SEMA4A_Q9H3S1_547_GNPEWACASGPMSR (UniProt Q9H3S1)” was -0.865; that for “SLC9A3R1_O14745_206_IVEVNGVCMEGK (UniProt O14745)” was -0.0744.
To “SAE1_Q9UBE0_295_YCFSEMAPVCAVVGGILAQEIVK (UniProt Q9UBE0)” belongs 0.0287; to “RPUSD2_Q8IZ73_246_LLAENEDVVVVDKPSSIPVHPCGR (UniProt Q8IZ73)”, -1.57; to “SEC63_Q9UGP8_671_EQTLISMPYHVCTLK (UniProt Q9UGP8)”, 0.336.
To “RPS8_P62241_182_LLACIASRPGQCGR (UniProt P62241)” belongs -0.296; to “RNF214_Q8ND24_696_FWAQTNTNDTCPFCPTLK (UniProt Q8ND24)”, 1.12.
For the target “SATB1_Q01826_173_IQLHSCPK (UniProt Q01826)”, the “probe-labelled cysteine peptide fold change” value is -0.188.
